According to PubChem BioAssay (NCI):
This is part of a sample that, as a whole, favours compounds with a hit. Of some 83,000 tested, about 20% had one in any assay.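 Note: values are percent growth. 100 is the growth of untreated cells, values between 100 and 0 indicate rising inhibition; between -100 and 0 indicates cell death.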 Activity calls are given as the source filed them. The calls were made as follows: active = growth percent below 10; inactive = the rest.

How the values were obtained:
Assay in all cases: NCI-60 one-dose screen, 48 h (100 = growth as untreated, 0 = no growth, -100 = all killed)
Conditions in all cases: 10 µM unless noted
[1] = test system: DU-145 prostate
[2] = test system: K-562 leukemia
[3] = test system: MALME-3M melanoma
[4] = test system: MDA-MB-231 breast
[5] = test system: RXF 393 renal
[6] = test system: SF-268 CNS
[7] = test system: SF-539 CNS
[8] = test system: UACC-257 melanoma
[9] = test system: M14 melanoma
[10] = test system: HCT-15 colon
[11] = test system: HT29 colon
[12] = test system: SNB-75 CNS
[13] = test system: SNB-19 CNS
[14] = test system: U251 CNS
[15] = test system: PC-3 prostate
[16] = test system: SK-MEL-5 melanoma
[17] = test system: UACC-62 melanoma
[18] = test system: LOX IMVI melanoma
[19] = test system: SK-MEL-28 melanoma

Measured: growth

COc1cc(/C=C/C(=O)c2ccc(NC(=O)CSc3nnc(-c4ccc(Cl)cc4)n3-c3ccccc3)cc2)cc(OC)c1OC
inactive: [1] 80% | [2] 44.3% | [3] 101% | [4] 54.9% | [5] 55.5% | [6] 77.6% | [7] 91.3% | [8] 73.6% | [9] 76.1% | [10] 49.8% | [11] 74.8% | [12] 62.4% | [13] 76.4% | [14] 69.7% | [15] 69.7% | [16] 55.8% | [17] 68.5% | [18] 73.9% | [19] 97.1%

Cc1cc(-c2nnc(/C=C/c3ccc4c(c3)OCO4)o2)n[nH]1
inactive: [1] 83.4% | [2] 23.5% | [3] 49.4% | [4] 54.4% | [5] 85.5% | [6] 74.9% | [7] 46.3% | [8] 78.1% | [9] 46.3% | [10] 44.3% | [11] 23% | [12] 51.3% | [13] 86.8% | [14] 85.1% | [15] 74.3% | [16] 70.9% | [17] 69.5% | [18] 52.5% | [19] 71.5%

CSC(=S)N/N=C(\C)c1ccccn1
inactive: [1] 16.1% | [4] 33.9% | [6] 17.3% | [10] 34.7% | [11] 25.9% | [12] 35.5% | [13] 24.6% | [14] 13.9% | [15] 27% | [18] 12.7% | [19] 42.4%
active: [2] 8.85% | [3] -3.24% | [5] 0.311% | [7] 1.81% | [8] 7.4% | [9] 1.91% | [16] -47.7% | [17] -22.3%

Nc1nc(N)c2cc(Sc3ccc(Cl)cc3)ccc2n1
active: [2] 4.88%
inactive: [1] 29.7% | [3] 56.7% | [4] 31.3% | [5] 42.4% | [6] 31.1% | [7] 35% | [8] 40.1% | [9] 27.8% | [10] 20.5% | [11] 14.8% | [12] 48.2% | [13] 40% | [14] 24.7% | [15] 25.2% | [16] 17.8% | [17] 24.4% | [18] 27% | [19] 54%

COC(=O)C(CCC(=O)CCl)N1C(=O)c2ccccc2C1=O (configuration not stated)
active: [18] -44.1%
inactive: [1] 87.6% | [2] 28.6% | [3] 42.2% | [4] 84.6% | [5] 25.8% | [6] 56.5% | [7] 64.9% | [8] 69.7% | [9] 39.9% | [10] 48.1% | [11] 34.3% | [12] 91.5% | [13] 99.9% | [14] 47.1% | [15] 60.3% | [16] 71.3% | [17] 64.8% | [19] 87%

CCOC(=O)c1ccc(NCCC(=O)O)cc1
inactive: [1] 126% | [2] 90.4% | [3] 110% | [4] 122% | [5] 111% | [6] 119% | [7] 112% | [8] 104% | [9] 104% | [10] 97.1% | [11] 96.8% | [12] 96% | [13] 105% | [14] 109% | [15] 91.7% | [16] 104% | [17] 102% | [18] 101% | [19] 107%

COc1cccc(NC(=O)c2c(-c3ccccc3)c(-c3ccccc3)n[nH]c2=O)c1
inactive: [1] 106% | [2] 81.9% | [3] 101% | [4] 102% | [5] 103% | [6] 105% | [7] 101% | [8] 97.9% | [9] 103% | [10] 97.6% | [11] 101% | [12] 77.9% | [13] 93.4% | [14] 101% | [15] 94.6% | [16] 99.4% | [17] 92.9% | [18] 96.3% | [19] 102%

O=C(Oc1c(Cl)c(Cl)c(Cl)c(Cl)c1Cl)C1CCCN1C(=O)OCc1ccccc1 (configuration not stated)
inactive: [1] 60.9% | [2] 17.3% | [3] 72.3% | [4] 69.1% | [5] 92.2% | [6] 42.2% | [7] 50.5% | [8] 82.1% | [9] 78.9% | [10] 15.4% | [11] 89.1% | [12] 36.4% | [13] 26.2% | [14] 18.3% | [15] 10.7% | [16] 76.2% | [17] 75.2% | [18] 64.8% | [19] 99%
